Reference: ChEMBL document CHEMBL1961873, “Compounds: GSK PKIS; Assays: Nanosyn kinase panel” (2012)

What was measured:
[1] = target: T1, Serine/threonine-protein kinase D2 (Homo sapiens) (UniProt Q9BZL6); details: at 1 µM;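 also: mean value of PRKD2 inhibition, from the GSK PKIS screening panel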
T1 sequence (whole entry): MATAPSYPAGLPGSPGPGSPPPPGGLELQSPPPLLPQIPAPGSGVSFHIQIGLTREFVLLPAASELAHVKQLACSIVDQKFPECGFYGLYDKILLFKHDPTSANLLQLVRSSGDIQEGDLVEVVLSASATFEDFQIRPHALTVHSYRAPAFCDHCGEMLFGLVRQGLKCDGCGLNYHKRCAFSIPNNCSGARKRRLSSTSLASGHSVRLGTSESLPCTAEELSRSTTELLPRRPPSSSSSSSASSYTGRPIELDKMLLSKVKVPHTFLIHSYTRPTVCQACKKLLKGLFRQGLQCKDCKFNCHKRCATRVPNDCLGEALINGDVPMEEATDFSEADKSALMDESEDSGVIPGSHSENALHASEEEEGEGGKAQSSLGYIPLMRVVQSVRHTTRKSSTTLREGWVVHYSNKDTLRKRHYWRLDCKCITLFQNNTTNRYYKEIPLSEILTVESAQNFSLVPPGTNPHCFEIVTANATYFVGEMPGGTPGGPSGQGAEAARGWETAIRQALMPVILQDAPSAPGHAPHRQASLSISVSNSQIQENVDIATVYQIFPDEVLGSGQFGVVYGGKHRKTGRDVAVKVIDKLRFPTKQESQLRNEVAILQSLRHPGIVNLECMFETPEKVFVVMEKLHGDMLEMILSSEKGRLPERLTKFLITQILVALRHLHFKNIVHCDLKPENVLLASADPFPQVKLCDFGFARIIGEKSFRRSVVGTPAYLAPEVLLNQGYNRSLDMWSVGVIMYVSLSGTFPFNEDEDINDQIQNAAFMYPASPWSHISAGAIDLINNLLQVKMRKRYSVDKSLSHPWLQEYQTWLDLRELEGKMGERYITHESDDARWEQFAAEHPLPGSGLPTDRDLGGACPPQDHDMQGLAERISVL

[2] = target: T2, Serine/threonine-protein kinase D3 (Homo sapiens) (UniProt O94806); details: at 0.1 µM
T2 sequence (whole entry): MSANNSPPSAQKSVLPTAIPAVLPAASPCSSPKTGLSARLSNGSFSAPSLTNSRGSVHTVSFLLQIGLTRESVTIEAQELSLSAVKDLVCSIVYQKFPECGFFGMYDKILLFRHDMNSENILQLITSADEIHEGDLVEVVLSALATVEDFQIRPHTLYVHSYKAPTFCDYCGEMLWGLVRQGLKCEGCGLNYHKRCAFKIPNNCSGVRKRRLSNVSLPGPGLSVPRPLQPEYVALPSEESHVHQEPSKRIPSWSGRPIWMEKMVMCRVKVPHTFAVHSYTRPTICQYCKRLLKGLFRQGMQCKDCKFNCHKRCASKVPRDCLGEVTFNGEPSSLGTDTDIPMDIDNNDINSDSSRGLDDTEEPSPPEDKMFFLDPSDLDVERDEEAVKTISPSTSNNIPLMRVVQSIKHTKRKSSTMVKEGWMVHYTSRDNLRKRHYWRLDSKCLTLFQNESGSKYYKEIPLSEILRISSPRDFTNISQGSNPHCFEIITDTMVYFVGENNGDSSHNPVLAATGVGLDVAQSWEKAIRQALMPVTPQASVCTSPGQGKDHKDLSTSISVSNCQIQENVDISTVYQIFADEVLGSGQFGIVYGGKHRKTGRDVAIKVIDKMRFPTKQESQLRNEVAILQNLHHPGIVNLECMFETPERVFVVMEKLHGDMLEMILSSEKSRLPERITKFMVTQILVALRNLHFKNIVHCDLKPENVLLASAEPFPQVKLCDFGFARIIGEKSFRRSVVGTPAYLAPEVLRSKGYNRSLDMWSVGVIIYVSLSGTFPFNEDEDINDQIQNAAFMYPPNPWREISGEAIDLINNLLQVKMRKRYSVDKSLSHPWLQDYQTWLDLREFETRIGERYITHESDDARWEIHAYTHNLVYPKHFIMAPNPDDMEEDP

[3] = target: T2, Serine/threonine-protein kinase D3 (Homo sapiens); details: at 1 µM
[4] = target: T3, cGMP-dependent protein kinase 1 (Homo sapiens) (UniProt Q13976); details: at 0.1 µM
T3 sequence (whole entry): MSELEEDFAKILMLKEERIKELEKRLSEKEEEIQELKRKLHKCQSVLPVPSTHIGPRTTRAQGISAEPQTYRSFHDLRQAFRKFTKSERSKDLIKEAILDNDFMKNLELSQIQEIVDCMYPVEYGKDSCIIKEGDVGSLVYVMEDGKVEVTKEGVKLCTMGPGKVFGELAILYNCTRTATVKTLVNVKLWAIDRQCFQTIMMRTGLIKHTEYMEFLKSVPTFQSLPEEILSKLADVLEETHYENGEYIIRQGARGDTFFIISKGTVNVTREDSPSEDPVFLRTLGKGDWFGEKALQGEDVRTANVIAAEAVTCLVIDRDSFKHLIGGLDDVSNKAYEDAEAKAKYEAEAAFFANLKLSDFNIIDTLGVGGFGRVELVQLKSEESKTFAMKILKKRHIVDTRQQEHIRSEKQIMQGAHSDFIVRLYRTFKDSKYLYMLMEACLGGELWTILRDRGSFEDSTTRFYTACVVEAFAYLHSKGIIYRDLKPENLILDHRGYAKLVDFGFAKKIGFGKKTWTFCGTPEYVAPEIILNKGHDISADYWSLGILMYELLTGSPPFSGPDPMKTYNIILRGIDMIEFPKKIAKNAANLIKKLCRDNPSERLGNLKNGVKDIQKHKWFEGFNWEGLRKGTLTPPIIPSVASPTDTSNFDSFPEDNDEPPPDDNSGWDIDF

[5] = target: T3, cGMP-dependent protein kinase 1 (Homo sapiens); details: at 1 µM
[6] = target: T4, cGMP-dependent protein kinase 2 (Homo sapiens) (UniProt Q13237); details: at 0.1 µM
T4 sequence (whole entry): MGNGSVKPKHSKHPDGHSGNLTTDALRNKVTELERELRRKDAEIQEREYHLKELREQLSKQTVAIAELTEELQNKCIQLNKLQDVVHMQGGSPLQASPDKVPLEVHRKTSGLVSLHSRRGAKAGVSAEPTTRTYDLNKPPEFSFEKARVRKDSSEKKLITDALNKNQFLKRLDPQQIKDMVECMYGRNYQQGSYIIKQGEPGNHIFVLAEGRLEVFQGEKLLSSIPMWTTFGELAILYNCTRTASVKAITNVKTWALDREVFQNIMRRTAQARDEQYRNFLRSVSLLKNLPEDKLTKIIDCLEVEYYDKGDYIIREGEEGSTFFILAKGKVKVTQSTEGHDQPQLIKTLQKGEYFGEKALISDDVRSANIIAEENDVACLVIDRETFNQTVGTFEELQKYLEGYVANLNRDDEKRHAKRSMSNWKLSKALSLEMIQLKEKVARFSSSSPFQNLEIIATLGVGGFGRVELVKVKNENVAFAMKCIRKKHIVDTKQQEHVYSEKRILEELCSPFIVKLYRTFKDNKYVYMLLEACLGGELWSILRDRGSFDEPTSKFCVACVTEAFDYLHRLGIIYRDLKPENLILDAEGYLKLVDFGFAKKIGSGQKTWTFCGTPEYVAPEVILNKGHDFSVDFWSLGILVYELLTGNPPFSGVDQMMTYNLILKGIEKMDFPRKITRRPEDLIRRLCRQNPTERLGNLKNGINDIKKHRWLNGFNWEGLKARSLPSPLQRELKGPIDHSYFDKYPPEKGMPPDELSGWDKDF

[7] = target: T4, cGMP-dependent protein kinase 2 (Homo sapiens); details: at 1 µM
[8] = target: T5, cAMP-dependent protein kinase catalytic subunit PRKX (Homo sapiens) (UniProt P51817); details: at 0.1 µM
T5 sequence (whole entry): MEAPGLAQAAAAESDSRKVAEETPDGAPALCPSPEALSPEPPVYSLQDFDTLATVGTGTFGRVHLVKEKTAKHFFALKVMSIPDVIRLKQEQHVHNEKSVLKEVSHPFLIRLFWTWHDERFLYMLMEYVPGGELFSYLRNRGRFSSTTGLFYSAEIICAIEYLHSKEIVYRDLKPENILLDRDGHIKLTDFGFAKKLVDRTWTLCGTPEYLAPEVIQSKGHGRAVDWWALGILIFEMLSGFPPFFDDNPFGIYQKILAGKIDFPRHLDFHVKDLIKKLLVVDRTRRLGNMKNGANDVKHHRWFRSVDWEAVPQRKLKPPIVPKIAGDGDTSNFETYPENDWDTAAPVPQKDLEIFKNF

[9] = target: T5, cAMP-dependent protein kinase catalytic subunit PRKX (Homo sapiens); details: at 1 µM
[10] = target: Rho-associated protein kinase 1 (Homo sapiens) (UniProt Q13464); details: at 0.1 µM;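 also: values are mean percent inhibition of ROCK1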
Rho-associated protein kinase 1 (Homo sapiens), sequence (Q13464 2-1354 limits assumed): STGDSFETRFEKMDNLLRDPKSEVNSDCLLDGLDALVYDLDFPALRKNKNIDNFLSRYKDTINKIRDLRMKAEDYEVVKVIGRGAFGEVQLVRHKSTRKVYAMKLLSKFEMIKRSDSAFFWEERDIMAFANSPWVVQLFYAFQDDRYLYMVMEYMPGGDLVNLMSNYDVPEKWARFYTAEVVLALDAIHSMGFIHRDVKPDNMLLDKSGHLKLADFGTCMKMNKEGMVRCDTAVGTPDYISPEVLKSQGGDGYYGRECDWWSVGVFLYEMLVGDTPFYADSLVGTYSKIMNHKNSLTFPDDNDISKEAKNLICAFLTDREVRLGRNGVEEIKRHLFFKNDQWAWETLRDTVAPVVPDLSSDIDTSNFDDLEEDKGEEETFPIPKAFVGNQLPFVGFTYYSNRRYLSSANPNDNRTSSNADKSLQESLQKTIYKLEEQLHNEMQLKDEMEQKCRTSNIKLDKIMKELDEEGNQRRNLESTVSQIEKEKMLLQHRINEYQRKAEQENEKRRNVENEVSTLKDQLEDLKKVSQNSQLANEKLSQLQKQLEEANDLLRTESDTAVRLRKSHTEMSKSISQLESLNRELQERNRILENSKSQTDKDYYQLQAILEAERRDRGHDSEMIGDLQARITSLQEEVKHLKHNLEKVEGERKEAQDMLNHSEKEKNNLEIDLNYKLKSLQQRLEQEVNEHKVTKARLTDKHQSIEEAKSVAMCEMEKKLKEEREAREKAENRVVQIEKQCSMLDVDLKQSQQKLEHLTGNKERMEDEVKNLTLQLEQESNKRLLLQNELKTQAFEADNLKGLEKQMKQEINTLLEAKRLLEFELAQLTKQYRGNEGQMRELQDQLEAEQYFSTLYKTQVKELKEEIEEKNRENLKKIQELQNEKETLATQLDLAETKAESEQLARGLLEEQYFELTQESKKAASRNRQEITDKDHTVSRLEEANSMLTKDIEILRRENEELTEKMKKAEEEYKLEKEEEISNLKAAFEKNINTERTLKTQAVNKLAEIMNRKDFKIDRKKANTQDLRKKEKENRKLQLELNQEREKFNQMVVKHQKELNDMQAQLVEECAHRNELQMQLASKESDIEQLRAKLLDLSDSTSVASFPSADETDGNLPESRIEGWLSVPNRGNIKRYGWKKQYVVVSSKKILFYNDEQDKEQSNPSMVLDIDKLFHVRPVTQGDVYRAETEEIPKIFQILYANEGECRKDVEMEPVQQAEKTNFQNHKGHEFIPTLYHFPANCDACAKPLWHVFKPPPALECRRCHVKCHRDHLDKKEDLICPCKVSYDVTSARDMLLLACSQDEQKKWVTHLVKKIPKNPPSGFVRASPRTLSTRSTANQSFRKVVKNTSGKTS

SMILES | inhibition [1] | inhibition [2] | inhibition [3] | inhibition [4] | inhibition [5] | inhibition [6] | inhibition [7] | inhibition [8] | inhibition [9] | inhibition [10]
CN(c1ccc(NC(=O)NCCN2CCOCC2)cc1)c1ccnc(Nc2ccc(CS(C)(=O)=O)cc2)n1 | 1.04% | 1.13% | 0.94% | 2.25% | 2.49% | 0.06% | 0.57% | 2.36% | 4.38% | 1.51%
NS(=O)(=O)c1ccc(N/N=C2\C(=O)Nc3cccc(CCc4ccncc4)c32)cc1 | 0.82% | 0.3% | 0.91% | 0.22% | -0.46% | -0.44% | -0.5% | 0.12% | 0.09% | 0.65%
Cc1ccc(-c2cc3c(NC(=O)C4CC4)ncnc3o2)cc1 | 6.17% | 5.27% | 7.32% | 3.82% | 5.54% | 1.95% | 4.28% | 1.05% | 0.33% | 1.09%
CC1=C(C(=O)Nc2ccc3[nH]ncc3c2)C(c2ccc(F)cc2)N=C(c2ccc(C(F)(F)F)nc2)N1 (stereo not given) | 2.33% | 3.1% | 2.8% | 7.52% | 42.2% | 4.96% | 31.1% | 3.93% | 23.6% | 31.3%
CC1(C)CC(n2cnc(-c3ccc(F)cc3)c2-c2ccnc(N)n2)CC(C)(C)N1 | 3.58% | 1.4% | 3.8% | 0.62% | 2.53% | 1.24% | 2.55% | 0.98% | 2.76% | 1.34%
O=C(Nc1n[nH]c2nnc(-c3cccnc3)cc12)C1CC1 | 0.68% | -0.7% | 0.02% | -0.91% | 0.14% | 1.31% | 7.32% | -0.34% | -0.33% | -0.21%
COc1cc(N2CCN(C(C)C)CC2)ccc1Nc1nc(Nc2cccc(F)c2C(=O)O)c2cc[nH]c2n1 | 4.66% | 4.61% | 4.8% | 1.6% | 5.7% | 1.77% | 3.84% | 1.23% | 2.86% | 0.41%
CCS(=O)(=O)c1ccc(OC)c(Nc2ncc(-c3cccc(F)c3)o2)c1 | 3.8% | 4.67% | 4.73% | 4.88% | 8.02% | 3.78% | 6.47% | 3.37% | 2.6% | 2.49%
